PubChem BioAssay (NCI)
This is part of a sample that, as a whole, favours compounds with a hit. Of some 79,000 tested, about 15% had one in any assay. Active and inactive are the calls of the source. Cut-off read from the data, not from the text of the source: active = growth inhibition above about 70%; inactive = the rest.

Key:
[1] = NCI Yeast Anticancer Drug Screen. Data for the rad52 strain (AID 147);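 note: 0% = growth of vehicle-treated control cultures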; conditions: S. cerevisiae rad52 mutant growth inhibition, hits give high values
Outline: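 Growth of repair-deficient yeast cells was compared between compound-treated and vehicle-treated cultures to give percent inhibition.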

[2] = NCI Yeast Anticancer Drug Screen. Data for the wt1 strain (AID 149);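 note: 0% = growth of vehicle-treated wt1 cultures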; conditions: S. cerevisiae wt1 strain (SPY 50644) growth inhibition, hits give high values
Outline: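 wt1 yeast, compound-treated; % growth inhibition vs vehicle control.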

[3] = NCI Yeast Anticancer Drug Screen. Data for the rad50EPP+ strain (AID 151);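 note: 0% = growth of vehicle-treated control cultures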; conditions: S. cerevisiae rad50 mutant strain, hits give high values
Outline: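 Measured: growth inhibition of rad50EPP+ yeast. Reference: vehicle-treated controls. Screen uses strains with defined genetic alterations in DNA damage repair or cell cycle control.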

[4] = NCI Yeast Anticancer Drug Screen. Data for the mgt1 strain (AID 153); conditions: S. cerevisiae mgt1 mutant growth inhibition, hits give high values
Outline: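 Compounds were applied to mgt1 mutant yeast, and growth was then compared against vehicle-treated control cultures to give percent inhibition.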

[5] = NCI Yeast Anticancer Drug Screen. Data for the rad50 strain (AID 155);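 note: 0% = growth of vehicle-only cultures of the same strain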; conditions: S. cerevisiae rad50 strain growth inhibition, hits give high values
Outline: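 Genetically altered yeast (DNA repair pathway); compound treatment; growth inhibition vs vehicle ctrl.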

[6] = NCI Yeast Anticancer Drug Screen. Data for the mec2-1 strain (AID 157); conditions: S. cerevisiae mec2-1 strain, hits give high values
Outline: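 Compounds were applied to mec2-1 yeast cells. Their growth was then compared with that of vehicle-treated cultures to give growth inhibition.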

[7] = NCI Yeast Anticancer Drug Screen. Data for the rad14 strain (AID 159);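 note: 0% = growth of vehicle-treated control cultures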; conditions: S. cerevisiae rad14 strain growth inhibition, hits give high values
Outline: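 Test compounds were applied to a repair-deficient yeast strain. Its growth was then compared with that of cultures given vehicle alone, and inhibition was expressed relative to those controls.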

[8] = NCI Yeast Anticancer Drug Screen. Data for the sgs1 mgt1 strain (AID 161);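 note: 0% = growth of cultures given vehicle only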; conditions: S. cerevisiae sgs1 mgt1 strain, hits give high values
Outline: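 Growth of a repair-deficient yeast mutant was monitored after compound treatment and expressed as inhibition relative to vehicle-treated cultures.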

[9] = NCI Yeast Anticancer Drug Screen. Data for the CLN2oe strain (AID 163);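 note: 0% = growth of vehicle-only control cultures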; conditions: S. cerevisiae CLN2oe strain, hits give high values
Outline: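 Cells of an engineered yeast line with disturbed cell-cycle regulation are treated with compound. Inhibition of growth is then calculated relative to the vehicle-treated reference.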

[10] = NCI Yeast Anticancer Drug Screen. Data for the cln2 rad14 strain (AID 165);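 note: 0% = growth equal to vehicle treated cultures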; conditions: S. cerevisiae cln2 rad14 strain, hits give high values
Outline: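 Strain: cln2 rad14 yeast, altered in cell cycle control and DNA damage repair. Read-out: growth inhibition vs vehicle.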

[11] = NCI Yeast Anticancer Drug Screen. Data for the bub3 strain (AID 167); conditions: S. cerevisiae bub3 mutant strain, hits give high values
Outline: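 Yeast carrying a defined mutation is treated with each compound, and growth is compared with that of vehicle-exposed cells to give inhibition.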

[12] = NCI Yeast Anticancer Drug Screen. Data for the wt2 strain (AID 169);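 note: 0% = growth of vehicle-treated yeast cultures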; conditions: S. cerevisiae wt2 strain growth inhibition, hits give high values
Outline: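 Growth of compound-treated yeast is measured and expressed as inhibition relative to vehicle-only controls.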

[13] = NCI Yeast Anticancer Drug Screen. Data for the mlh1 strain (AID 171);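 note: 0% = growth of vehicle-treated control cultures of the same strain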; conditions: S. cerevisiae mlh1 strain growth inhibition, hits give high values
Outline: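 Test agents were incubated with yeast bearing a defined DNA damage repair or cell cycle control alteration; values are growth inhibition normalised to vehicle-treated cultures.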

[14] = NCI Yeast Anticancer Drug Screen. Data for the sgs1 strain (AID 173);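 note: 0% = growth of vehicle-only control cultures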; conditions: S. cerevisiae sgs1 mutant, hits give high values
Outline: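 Strain with an altered DNA repair or cell cycle pathway exposed to compound. Growth then measured. Value = inhibition versus vehicle control.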

[15] = NCI Yeast Anticancer Drug Screen. Data for the mlh1 rad18 strain (AID 175); conditions: S. cerevisiae mlh1 rad18 strain growth inhibition, hits give high values
Outline: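 A repair-deficient yeast strain is exposed to test compound, and growth is scored relative to vehicle-treated controls.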

[16] = NCI Yeast Anticancer Drug Screen. Data for the rad18 strain (AID 177); conditions: S. cerevisiae rad18 mutant growth inhibition, hits give high values
Outline: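 DNA-repair-defective yeast; compound treatment; growth inhibition scored against vehicle.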

[17] = at 5.0 µM (retest, dose inferred, filed as 0.5)
[18] = at 50.0 µM (retest, dose inferred, filed as 5.0)

Measured: growth inhibition

O=C(O)CCCOc1cc(Cl)c(Cl)cc1Cl
inactive: [1]; at 1.2 µM -13% | [1]; at 3.7 µM -4% | [1]; at 11.0 µM 1% | [1]; at 33.0 µM 45% | [2]; at 1.2 µM -1% | [2]; at 3.7 µM -9% | [2]; at 11.0 µM 2% | [2]; at 33.0 µM 22% | [3]; at 1.2 µM -10% | [3]; at 3.7 µM -6% | [3]; at 11.0 µM 13% | [3]; at 33.0 µM 43% | [4]; at 1.2 µM -17% | [4]; at 3.7 µM -32% | [4]; at 11.0 µM -13% | [4]; at 33.0 µM 35% | [5]; at 1.2 µM -10% | [5]; at 3.7 µM -17% | [5]; [17] 40% | [5]; at 11.0 µM -5% | [5]; at 33.0 µM 42% | [6]; at 1.2 µM -24% | [6]; at 3.7 µM -13% | [6]; [17] 52% | [6]; at 11.0 µM 4% | [6]; at 33.0 µM 34% | [7]; at 1.2 µM -13% | [7]; at 3.7 µM -4% | [7]; at 11.0 µM -4% | [7]; at 33.0 µM 17% | [8]; [17] -17% | [8]; [18] 18% | [9]; at 1.2 µM 0% | [9]; at 3.7 µM -15% | [9]; at 11.0 µM -11% | [9]; at 33.0 µM 4% | [9]; at 100.0 µM 60% | [10]; [17] 10% | [10]; [18] 47% | [11]; at 1.2 µM -6% | [11]; at 3.7 µM -3% | [11]; [17] 28% | [11]; at 11.0 µM -2% | [11]; at 33.0 µM 43% | [11]; [18] 52% | [12]; at 1.2 µM -6% | [12]; at 3.7 µM -11% | [12]; at 11.0 µM -4% | [12]; at 33.0 µM 30% | [13]; at 1.2 µM -20% | [13]; at 3.7 µM -27% | [13]; at 11.0 µM 2% | [13]; at 33.0 µM 40% | [14]; at 1.2 µM -13% | [14]; at 3.7 µM -18% | [14]; at 11.0 µM 2% | [14]; at 33.0 µM 43% | [15]; [17] 42% | [16]; at 1.2 µM -33% | [16]; at 3.7 µM -21% | [16]; at 11.0 µM -7% | [16]; at 33.0 µM 41%
active: [1]; at 100.0 µM 75% | [2]; at 100.0 µM 71% | [3]; at 100.0 µM 70% | [4]; at 100.0 µM 80% | [5]; [18] 98% | [5]; at 50.0 µM 82% | [5]; at 100.0 µM 78% | [6]; [18] 98% | [6]; at 50.0 µM 74.8% | [6]; at 100.0 µM 90% | [7]; at 100.0 µM 81% | [8]; at 50.0 µM 77.2% | [10]; at 50.0 µM 75.5% | [11]; at 50.0 µM 83.4% | [11]; at 100.0 µM 78% | [12]; at 100.0 µM 80% | [13]; at 100.0 µM 80% | [14]; at 100.0 µM 76% | [15]; [18] 99% | [15]; at 50.0 µM 78.7% | [16]; at 100.0 µM 77%

Nc1nc(N)c2c(Cl)c(CNc3ccc(C(=O)NC(CC(=O)O)C(=O)O)cc3)ccc2n1 (stereo unspecified)
active: [1]; at 33.0 µM 80% | [1]; at 100.0 µM 91% | [2]; at 100.0 µM 74% | [5]; at 50.0 µM 77.5% | [5]; at 100.0 µM 80% | [6]; at 11.0 µM 75% | [6]; at 33.0 µM 93% | [6]; [18] 90% | [6]; at 50.0 µM 87.8% | [6]; at 100.0 µM 95% | [7]; at 100.0 µM 78% | [11]; at 100.0 µM 72% | [16]; at 33.0 µM 78% | [16]; at 100.0 µM 84%
inactive: [1]; at 1.2 µM 40% | [1]; at 3.7 µM 35% | [1]; at 11.0 µM 52% | [2]; at 1.2 µM 19% | [2]; at 3.7 µM 15% | [2]; at 11.0 µM 17% | [2]; at 33.0 µM 42% | [3]; at 1.2 µM 10% | [3]; at 3.7 µM 6% | [3]; at 11.0 µM 13% | [3]; at 33.0 µM 17% | [3]; at 100.0 µM 41% | [4]; at 1.2 µM 6% | [4]; at 3.7 µM -3% | [4]; at 11.0 µM -2% | [4]; at 33.0 µM 30% | [4]; at 100.0 µM 55% | [5]; at 1.2 µM 12% | [5]; at 3.7 µM 18% | [5]; [17] 8% | [5]; at 11.0 µM 14% | [5]; at 33.0 µM 65% | [5]; [18] 47% | [6]; at 1.2 µM 14% | [6]; at 3.7 µM 28% | [6]; [17] 0% | [7]; at 1.2 µM -8% | [7]; at 3.7 µM -11% | [7]; at 11.0 µM -18% | [7]; at 33.0 µM 44% | [8]; [17] 20% | [8]; [18] 50% | [8]; at 50.0 µM 55.5% | [9]; at 1.2 µM -5% | [9]; at 3.7 µM 15% | [9]; at 11.0 µM 12% | [9]; at 33.0 µM 22% | [9]; at 100.0 µM 34% | [10]; [17] 20% | [10]; [18] 16% | [10]; at 50.0 µM 19.4% | [11]; at 1.2 µM 3% | [11]; at 3.7 µM -10% | [11]; [17] -9% | [11]; at 11.0 µM 14% | [11]; at 33.0 µM 7% | [11]; [18] 26% | [11]; at 50.0 µM 43.5% | [12]; at 1.2 µM -42% | [12]; at 3.7 µM -44% | [12]; at 11.0 µM -42% | [12]; at 33.0 µM -1% | [12]; at 100.0 µM 28% | [13]; at 1.2 µM 16% | [13]; at 3.7 µM 12% | [13]; at 11.0 µM 1% | [13]; at 33.0 µM 25% | [13]; at 100.0 µM 44% | [15]; [17] 12% | [15]; [18] 46% | [15]; at 50.0 µM 52.1% | [16]; at 1.2 µM 48% | [16]; at 3.7 µM 54% | [16]; at 11.0 µM 57%

CCN(CC)CCBr
inactive: [1]; at 1.2 µM 1% | [1]; at 3.7 µM 4% | [1]; at 11.0 µM 12% | [1]; at 33.0 µM 43% | [2]; at 1.2 µM -1% | [2]; at 3.7 µM 1% | [2]; at 11.0 µM -6% | [2]; at 33.0 µM -4% | [2]; at 100.0 µM -8% | [3]; at 1.2 µM 2% | [3]; at 3.7 µM 6% | [3]; at 11.0 µM 27% | [3]; at 33.0 µM 68% | [4]; at 1.2 µM -2% | [4]; at 3.7 µM 0% | [4]; at 11.0 µM -1% | [4]; at 33.0 µM -1% | [4]; at 100.0 µM -2% | [5]; at 1.2 µM 0% | [5]; at 3.7 µM -38% | [5]; [17] 9% | [5]; at 11.0 µM 13% | [5]; at 33.0 µM 53% | [5]; [18] 65% | [6]; at 1.2 µM -1% | [6]; at 3.7 µM 0% | [6]; [17] -9% | [6]; at 11.0 µM 3% | [6]; at 33.0 µM 1% | [6]; [18] 7% | [6]; at 50.0 µM -12.4% | [6]; at 100.0 µM 28% | [7]; at 1.2 µM -1% | [7]; at 3.7 µM -1% | [7]; at 11.0 µM -1% | [7]; at 33.0 µM -1% | [7]; at 100.0 µM 7% | [8]; [17] 4% | [8]; [18] 38% | [8]; at 50.0 µM 37.5% | [9]; at 1.2 µM 0% | [9]; at 3.7 µM -5% | [9]; at 11.0 µM -5% | [9]; at 33.0 µM -7% | [9]; at 100.0 µM -4% | [10]; [17] -2% | [10]; [18] 1% | [10]; at 50.0 µM 1.5% | [11]; at 1.2 µM 0% | [11]; at 3.7 µM -3% | [11]; [17] -3% | [11]; at 11.0 µM -7% | [11]; at 33.0 µM -6% | [11]; [18] -7% | [11]; at 50.0 µM -11.4% | [11]; at 100.0 µM -16%
active: [1]; at 100.0 µM 82% | [3]; at 100.0 µM 92% | [5]; at 50.0 µM 70.2% | [5]; at 100.0 µM 89%
